This passage reports Potency and activity change, negative = inhibition results from PubChem BioAssay (Tox21).

Results filed as inconclusive are left out. Entries that show only a call come without a potency. Activity calls are given as the source filed them. Calls come from the whole dose curve; as a rule, active = well fitted inhibition curve with a large enough effect in the signal ratio in the repeat runs, with a control signal flat; inconclusive = weak or mixed curves, or effect the other way; inactive = flat fitted curve, though single readings scatter; the % refers to the signal ratio.
Potency is the fitted concentration of half-maximal effect.

The target of the assay is D(2) dopamine receptor (Homo sapiens) (UniProt P14416). Kind of assay: Dopamine D2 receptor (DRD2) small molecule antagonists, cell-based qHTS assay (AID 1963595). As to conditions: HEK293-DRD2 cAMP HTRF antagonist mode; series mostly up to 92.4 µM. The source says: National Center for Advancing Translational Sciences [NCATS]
Chain of D(2) dopamine receptor (Homo sapiens) (P14416 whole entry, looked up): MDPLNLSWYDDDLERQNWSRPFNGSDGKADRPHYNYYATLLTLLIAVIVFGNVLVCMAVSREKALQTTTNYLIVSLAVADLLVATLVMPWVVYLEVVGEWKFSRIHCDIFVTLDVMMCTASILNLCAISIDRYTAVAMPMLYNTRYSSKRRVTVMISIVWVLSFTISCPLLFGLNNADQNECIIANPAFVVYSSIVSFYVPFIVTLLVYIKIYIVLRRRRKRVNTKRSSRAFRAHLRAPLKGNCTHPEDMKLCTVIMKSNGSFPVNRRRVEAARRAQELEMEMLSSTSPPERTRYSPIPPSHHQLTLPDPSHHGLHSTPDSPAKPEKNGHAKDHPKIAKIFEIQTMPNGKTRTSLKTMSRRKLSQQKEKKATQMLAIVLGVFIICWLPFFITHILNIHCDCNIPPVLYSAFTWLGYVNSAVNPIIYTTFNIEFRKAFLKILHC
Division of Preclinical Innovation [DPI]
U.S. Environmental Protection Agency [EPA]
National Institutes of Environmental Health Sciences [NIEHS]
National Toxicology Program [NTP]
U.S. Food and Drug Administration [FDA]
DRD2 is the D2 subtype of the dopamine receptor, which is coupled to Gi subtype of G protein-coupled receptor. This G protein-coupled receptor inhibits adenylyl cyclase activity. The DRD2-HEK293 cell line stably expressing D2 dopamine receptor can be used for screening agonists and antagonists of interactions between D2 and its ligands. The Hek293-DRD2 cAMP assay is based on HTRF technology. It measures changes of cAMP accumulation in response to Gi coupled GPCR activation or inhibition.
Tox21 Assay Protocol Summary:
DRD2-Hek293 cells were dispensed at 600 cells/3uL/well in 1536-well white plates using a Multidrop Dispenser. After the assay plates were incubated at a 37 C/5% CO2 incubator for 24 h, 1 uL of Ro20-1724 at final concentration of 0.1 mM was transferred to the assay plate by a Flying Reagent Dispenser. Following Ro20-1724 addition, 23 nL of compound dissolved in DMSO, positive controls or DMSO only was added to the assay plates via Wako pintool station. The assay plates were incubated at room temperature for 10 min. Next, 1 uL of mixture of NKH477 (final concentration at 200 nM) and quinpirole (final concentration at 12 nM) was added into the plates. After the assay plates were incubated at room temperature for an additional 30 min, 2.5 ul/well of cAMP-d2 and 2.5 ul/well of anti-cAMP-cryptate were added respectively into the assay plates using a Flying Reagent Dispenser. The plates were incubated at room temperature for 1 h. The fluorescence intensity in the plates was measured at 340 nm excitation and 665 & 620 nm emission by an Envision plate reader.
A general note: qHTS replaces the single test concentration by a dilution series.
In the case of `BrCCCCCBr`, the Potency result is “inactive”.
On the same count and under the same terms, next, `CCN(CCC#N)c1ccc(N=Nc2ccc([N+](=O)[O-])cc2)cc1`: “inactive”; `Nc1ccc(C(=O)O)c(O)c1`: “inactive”; `CCOC(=O)/C=C/C(=O)O`: “inactive”.
Still for that read-out and setting: the same measure for `CC(C)Oc1ccccc1O`: “inactive”.
The same measure, in the same setting: the same measure for `C=C1C(CCl)(CCl)C2(Cl)C(Cl)C(Cl)C1(Cl)C2(Cl)Cl` (stereo not given): “inactive”.
For the molecule `CCOCC(O)COc1ccc(NC(=O)CC[S+](C)C)cc1` (stereo not given), the Potency result is “inactive”.
Same read-out and setting: the same measure for `O=[N+]([O-])c1c(Cl)cc(Cl)cc1Cl`: “inactive”; for `O=C(O)c1cn(C2CC2)c2cc(Cl)c(F)cc2c1=O`: “inactive”; for `C=CS(=O)(=O)O`: “inactive”.
On the same count and under the same terms, next, `CCOc1ccccc1O`: “inactive”.
The same measure, in the same setting: next, `C1CCN(CN2CCCCC2)CC1`: “inactive”.
As to `CCNC(=O)C1CC(C)CCC1C(C)C` (stereo not given), the Potency result was “inactive”.
With `CCc1cccc(CC)c1N(COC)C(=O)CS(=O)(=O)O`, the Potency result was “inactive”.
On the same count and under the same terms, the same measure for `COc1cc(C(=O)NS(=O)(=O)c2ccccc2C)ccc1Cc1cn(C)c2ccc(NC(=O)OC3CCCC3)cc12`: “inactive”.
Still for that read-out and setting: the same measure for `CCOC(=O)C1=C(C)NC(C)=C(C(=O)OC)C1c1cccc([N+](=O)[O-])c1` (stereo not given): “inactive”.
On the same count and under the same terms, next, `CCOC(=O)C(C)O` (stereo not given): “inactive”; `CC(C)Cc1nccs1`: “inactive”.
For the molecule `BrC/C=C/CBr`, the activity change, negative = inhibition is 7.87% [at 18.9 µM] (inactive).
In the case of `OCC(O)c1ccccc1` (stereo not given), the Potency result is “inactive”.
For the molecule `CCc1cccc(C)c1N(C(=O)CS(=O)(=O)O)C(C)COC` (stereo not given), the Potency result is “inactive”.
Same read-out and setting: next, `Oc1ccc(Oc2ccccc2)cc1`: “inactive”; `CC(=O)C=O`: “inactive”; `CC(=O)CC(C)C`: “inactive”.
With `O=C(CCCCCCCCc1cccnc1)N1CCC(C=C(c2ccccc2)c2ccccc2)CC1`, the Potency entry is “inactive”.
The same measure, in the same setting: next, `C=C(C)C(=O)OCCCCCCCCCCOC(=O)C(=C)C`: “inactive”.
Same read-out and setting: the same measure for `Nc1ccnc(=O)[nH]1`: “inactive”; for `Nc1cccc(S(=O)(=O)c2cccc(N)c2)c1`: “inactive”; for `CCCCCCCCCCCC[N+](C)(C)CCCCCCCCCCCC`: 43.3 µM (active).
Same read-out and setting: the same measure for `Cc1c(C(=O)NCCO)[n+](=O)c2ccccc2n1[O-]`: “inactive”.
Consider `CNCCC(Oc1ccccc1OC)c1ccccc1` (stereo not given), for which the Potency result is “inactive”.
Regarding `CCCCCCCCSCc1cc(C)c(O)c(CSCCCCCCCC)c1`, the Potency result is “inactive”.
On the same count and under the same terms, the same measure for `Cc1ccc2c(c1[N+](=O)[O-])C(=O)c1ccccc1C2=O`: “inactive”; for `CN1CCCCC1CCN1c2ccccc2Sc2ccc(S(C)=O)cc21` (stereo not given): 1.88 µM (active).
On the same count and under the same terms, next, `CCCCCCCC/C=C\CCCCCCCCCCCC(=O)O`: “inactive”.
Still for that read-out and setting: next, `CCCCCCCCCCCC`: “inactive”; `C=C(C)CCCC(C)CCO` (stereo not given): “inactive”; `CCCCCCCCN`: “inactive”.
Turning to `CCCCCN(CCCCC)C(=O)C(CCC(=O)O)NC(=O)c1ccc(Cl)c(Cl)c1` (stereo not given), the Potency result was “inactive”.
`CCCOC(=O)c1ccc(N)cc1`: the Potency result is “inactive”.
